# Most compounds without a hit are left out; they make up all but 7.9% or so of the library.
# HT1080 IDH1KD tx: qHTS for induction of synthetic lethality in tumor cells producing 2HG: qHTS for the HT-1080-IDH1KD cell line | HT-1080 IDH1 knockdown viability, ATP luminescence, 48 h | AID 686971, 2013 | 360,000 compounds, 2% hits | Potency, µM (doses to about 46.1 µM), actives largely listed as cytotoxic
#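 Cytotoxicity counter-line: IDH1KD HT-1080, 48 h, CellTiter-Glo. Curves classed by r2, magnitude and activity.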
# KB-3-1 cytotox: qHTS assay for MDR1-selective chemotherapeutics: Primary screen using the parental adenocarcinoma cell KB-3-1; KB-3-1 viability, CellTiter-Glo ATP luminescence, 72 h; Potency, µM (top dose mostly 46.1 µM), hits mostly cytotoxic; 400,000 compounds, 1.4% hits; further: nearly all actives have a fitted effect of over 60% in size
#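 KB-3-1 cells, DMEM (no phenol red) + 10% FBS; compound by pin transfer, 72 h, 37 °C. Readout: CellTiter-Glo luminescence after 10 min. Data normalized, curve-fitted.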
# HT1080-NT tox: qHTS for induction of synthetic lethality in tumor cells producing 2HG: qHTS for the HT-1080-NT fibrosarcoma cell line | HT-1080-NT fibrosarcoma viability, CellTiter-Glo ATP luminescence, 48 h | Potency, µM (series often up to 46.1 µM), actives largely listed as cytotoxic | 360,000 compounds, 1.6% hits;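 further: NT is the 2HG producing partner of a matched IDH1 knockdown line; nearly all actives have a fitted effect of over 55% in size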
#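 HT-1080-NT; 750 cells/well; 5% FBS RPMI; 48 h compound, 37 degrees C; CellTiter-Glo luminescence; curve fitting and curve-class assignment.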
# KB-V1 MDR tox: qHTS assay for MDR1-selective chemotherapeutics: Primary screen using the drug-selected MDR subline cells KB-V1. KB-V1 MDR cells viability, CellTiter-Glo, 72 h. Potency, µM (highest dose often 46.1 µM), most hits filed as cytotoxic. 400,000 compounds, 3.4% hits. AID 1347076, 2019; further: nearly all actives have a fitted effect of over 60% in size
#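 Potencies derive from concentration-effect curves fitted to normalized luminescence (CellTiter-Glo) of KB-V1 cells treated for 72 h at 37 degrees C in phenol-red-free DMEM containing 10% FBS.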
# SW480 rerep: A quantitative high throughput screen for small molecules that induce DNA re-replication in SW480 colon adenocarcinoma cells; SW480 DNA re-replication, Hoechst DNA content imaging, 48 h; Potency, µM (doses to about 46.1 µM), usual class: activators; 340,000 compounds, 1.8% hits; AID 624297, 2012; further: nearly all actives have a fitted effect of over 55% in size
#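 DNA re-replication was detected as more nuclei of elevated Hoechst intensity after 48 hr exposure to compound (23 nL pinned per well of 250 cells).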
# MCF10A rereplic: A quantitative high throughput screen for small molecules that induce DNA re-replication in MCF 10a normal breast cells; MCF 10A DNA re-replication, Hoechst nuclear intensity, 48 h; Potency, µM (series often up to 46.1 µM), most hits filed as activators; 350,000 compounds, 2.9% hits; further: nearly all actives have a fitted effect of over 50% in size
# Hits are given with their value; . = inactive; ? = inconclusive; / = not tested or not shown; [ ] = remark or other dose. The call rests on the fitted dose curve; in most records, active means well fitted curve in the direction sought with a large enough effect; inconclusive means small, poorly fitted or top-dose-only effect, or another doubt; inactive means no such curve, though single readings can be large; an effect the other way counts as inactive or inconclusive.
SMILES,HT1080 IDH1KD tx,KB-3-1 cytotox,HT1080-NT tox,KB-V1 MDR tox,SW480 rerep,MCF10A rereplic
O=C(COC(=O)CCC1CCCC1)Nc1ccc(Cl)cc1F,.,.,.,.,23µM,.
O=C(Nc1nc(-c2ccccn2)cs1)c1ccc(Br)s1,1.41µM,.,2µM,1.3µM,2.06µM,25.9µM
COc1ccccc1N1C(=O)c2cccc3c(C(=O)O)ccc(c23)C1=O,.,.,.,.,.,.
Cc1ccccc1C(=O)Nc1nnc(CC(=O)N/N=C/c2cn(Cc3ccccc3)c3ccccc23)s1,.,?,.,.,21µM,6.5µM
CCOc1ccc(-c2nc(N)ncc2-c2ccccc2)c(O)c1,?,15µM,?,?,.,.
CC(C)NC(=O)c1csc(COCCO)n1,.,.,.,.,/,/
Cc1ccc(C)c(S(=O)(=O)NCCN2CCOCC2)c1,.,.,.,.,.,.
O=C(c1ccccc1)N(Cc1ccc(F)cc1)Cc1nc2ccccc2c(=O)[nH]1,6.3µM,.,7.1µM,.,4.1µM,?
Cn1ncc2c(NCCc3ccccc3)nc(Cl)nc21,.,?,.,4.61µM,.,.
CC(C)C[C@@H]1CC2=C(C(=O)OC(C)(C)O2)[C@H](CCc2ccccc2)O1,.,.,.,?,/,/
Cc1cc(C)c2c(N)c(C(=O)Nc3ccccc3Cl)sc2n1,?,.,?,.,?,12µM
Cc1ccc(/C=N\Nc2cn[nH]c(=O)c2Cl)cc1,.,7.1µM,.,?,.,.
COc1cc2c(NC3CCN(C)CC3)nc(N3CCCCC3)nc2cc1OCCOCCN(C)C,/,.,/,.,/,/
CCN(Cc1ccccc1)Cc1ccc(OCc2ccccc2)cc1,.,.,.,.,.,.
O=C(O)c1ccc(-c2nc3ccccc3[nH]2)cc1,.,.,.,.,.,.
COc1ccc(C(=O)N2CCN(Cc3cc(OC)ccc3OC)CC2)cc1,.,.,.,.,.,.
CCOC(=O)CNC(=O)c1cc2c(=O)n(CC)c3ccccc3c2s1,/,.,/,.,/,/
COC(=O)[C@@]1(Cc2ccccc2)[C@H]2C(=O)N(C)C(=O)[C@H]2[C@H]2CN=C(SCc3ccc(Cl)cc3)N21,.,.,.,.,?,?
COc1ccc2cc(C3=CCCCC3)ncc2c1,.,.,.,.,.,.
Cc1c(C(=O)O)sc2nc(-c3cccs3)cc(C(F)(F)F)c12,.,.,.,.,.,.
Cc1ccc(NC(=O)c2ccc(Cl)cc2[N+](=O)[O-])nc1,4.61µM,5.8µM,5.8µM,?,3.66µM,?
COc1ccc(C)cc1NC(=O)Nc1ccc2c(c1)CCC2,.,.,.,.,.,23.1µM
Cc1ccc(N(CN2CCCC2=O)C(=O)c2ccc(C)c(C)c2)cc1,.,.,.,8.2µM,.,.
CCn1nnc(NC(=O)c2ccc([N+](=O)[O-])o2)n1,?,?,?,.,?,14.6µM
Cc1ccnc(NC(=S)N2CCN(c3ccc(Br)cc3)CC2)c1,/,.,/,.,/,/
COc1ccc(-c2ccc(SCC(=O)NC3CCCCC3)nn2)cc1,.,.,.,.,?,.
COc1ccc(CN2CCOCC2)cc1OC,.,.,.,.,.,.
CCc1nn(C(C)C(=O)N2CCN(c3ccc(OC)cc3)CC2)c(=O)c2cc3occc3n12 (stereo not given),?,9.2µM,.,.,?,?
